Data taken from PubChem BioAssay (NCATS).
Records with an inconclusive call do not appear. The source made the active and inactive calls. Calls follow the shape of the dose curve; as a rule, active = well fitted inhibition curve with a large enough effect; inconclusive = small, poorly fitted or top-dose-only effect; inactive = no such curve, though single readings can be large or run the other way.

Target: Rap guanine nucleotide exchange factor 4 (Homo sapiens) (UniProt Q8WZA2)
Experiment: Confirmatory qHTS for antagonist of cAMP-regulated guanine nucleotide exchange factor 4 (EPAC2) (AID 1645885); also: nearly all actives have a fitted effect of over 25% in size; also: potency is read from the fitted curve at half-maximal effect; as to activity change, negative = inhibition: % is scaled to controls: 0 for no effect and ±100 for the full control effect
Conditions: EPAC2 Rap1B-BODIPY-GDP exchange fluorescence, biochemical; series mostly up to 12.7 µM; activity change, negative = inhibition: at the top concentration

Chain of Rap guanine nucleotide exchange factor 4 (Homo sapiens) (Q8WZA2 whole entry, looked up): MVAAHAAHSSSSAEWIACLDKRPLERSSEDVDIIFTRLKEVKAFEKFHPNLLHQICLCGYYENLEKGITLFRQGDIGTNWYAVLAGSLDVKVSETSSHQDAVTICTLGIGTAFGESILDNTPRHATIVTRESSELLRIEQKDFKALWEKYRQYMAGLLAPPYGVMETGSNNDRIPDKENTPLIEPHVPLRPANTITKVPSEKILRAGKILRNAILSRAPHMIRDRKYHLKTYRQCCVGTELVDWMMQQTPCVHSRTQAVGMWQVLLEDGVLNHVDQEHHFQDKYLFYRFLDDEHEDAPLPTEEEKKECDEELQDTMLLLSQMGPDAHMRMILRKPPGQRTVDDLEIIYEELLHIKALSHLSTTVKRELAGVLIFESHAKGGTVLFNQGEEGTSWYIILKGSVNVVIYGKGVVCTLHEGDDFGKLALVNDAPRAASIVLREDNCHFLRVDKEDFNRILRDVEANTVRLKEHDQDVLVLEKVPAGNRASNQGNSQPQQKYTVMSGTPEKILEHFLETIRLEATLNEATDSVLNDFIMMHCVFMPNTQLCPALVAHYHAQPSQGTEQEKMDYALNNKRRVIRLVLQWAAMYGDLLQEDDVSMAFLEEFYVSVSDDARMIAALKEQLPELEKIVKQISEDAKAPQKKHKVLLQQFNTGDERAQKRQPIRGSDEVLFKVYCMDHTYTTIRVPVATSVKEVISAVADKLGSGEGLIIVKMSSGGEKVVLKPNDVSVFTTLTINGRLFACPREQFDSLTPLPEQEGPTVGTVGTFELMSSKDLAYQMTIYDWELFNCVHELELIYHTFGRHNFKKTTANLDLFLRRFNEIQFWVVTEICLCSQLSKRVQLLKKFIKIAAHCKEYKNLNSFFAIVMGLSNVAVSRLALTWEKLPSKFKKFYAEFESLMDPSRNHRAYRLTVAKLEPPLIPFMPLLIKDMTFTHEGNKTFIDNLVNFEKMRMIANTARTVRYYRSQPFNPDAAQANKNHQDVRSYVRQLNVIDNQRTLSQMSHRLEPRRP

Row | SMILES | activity change, negative = inhibition | Potency | outcome
1 | Cc1nc(N)sc1-c1csc(Nc2ncccn2)n1 | 2.14% [at 114 µM] (inactive) | – | –
2 | O=C1OC(Cc2ccccc2)(c2ccccc2)c2ccccc21 (stereo unspecified) | 61.1% [at 114 µM] (inactive) | – | –
3 | Cc1ccc(C2CC2/C(=N/O)c2ccc(F)cc2)cc1 (stereo unspecified) | – | 37.9 µM (active) | –
4 | COc1ccc(OC)c(NC(=O)CSc2ncnc3sc(C)cc23)c1 | 20% [at 114 µM] (inactive) | – | –
5 | Cc1ccc(SCC(=O)Nc2ccccc2N2CCOCC2)cc1 | – | – | inactive
6 | COc1ccccc1/C=C(/C(=O)OCC(=O)Nc1ccc(N(C)C)cc1)c1ccccc1 | – | 5.36 µM (active) | –
7 | CC(C)(C)c1cc(NCCCn2ccnc2)n2ncc(-c3ccccc3)c2n1 | 40.6% [at 114 µM] (inactive) | – | –
8 | CC(C)C(NC(=O)C1CC(=O)N(Cc2ccccc2)C1)c1nc2ccccc2[nH]1 (stereo unspecified) | -9.02% [at 114 µM] (inactive) | – | –
9 | N#CC1=C2N=C(N)c3c(sc4c3CCCCC4)N2C2=C(C(=O)CCC2)C1c1ccccc1 (stereo unspecified) | -2.66% [at 114 µM] (inactive) | – | –
10 | Cc1ccc(CNC(=O)c2cccc3c2C(=O)c2ccc(N4CCCCC4)cc2S3(=O)=O)cc1 | -4.6% (inactive) | – | –
11 | Cc1cc(N(CCO)Cc2ccccc2)n2nc(-c3ccc(C(C)(C)C)cc3)nc2n1 | 23.9% (inactive) | – | –
12 | Cc1cccc(Cn2nnc3c(=O)[nH]c(C4CCCN(C(=O)c5ccc(C(C)(C)C)cc5)C4)nc32)c1 (stereo unspecified) | – | – | inactive [at 12.7 µM]
13 | Cc1ccccc1OCC(=O)Nc1ccc(C(=O)OCc2cc(=O)n3c(C)csc3n2)cc1 | -3.02% (inactive) | – | –
14 | Cc1nc(NC(=O)c2c(-c3ccccc3)c(-c3ccccc3)nn(C)c2=O)sc1C | 2.55% (inactive) | – | –

Target: Rap guanine nucleotide exchange factor 3 (Homo sapiens) (UniProt O95398)
Experiment: Counterscreen qHTS for antagonist of cAMP-regulated guanine nucleotide exchange factor 3 (EPAC1) (AID 1645888);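 also: fluorescence loss as bound BODIPY-GDP is released from Rap1B; % of control where 0% means no effect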
Conditions: Rap1B-BODIPY-GDP nucleotide exchange, fluorescence; series mostly up to 154 µM; activity change, negative = inhibition: at the top concentration
In short: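 Rap1B–BODIPY-GDP (250 nM) with 50 uM GDP; compounds pin-transferred to 9.74 nM–152 uM final (activator) or from 7.32 nM upwards (inhibitor). Fluorescence Ex/Em 480/540 nm read at 5 and 30 min, then after adding cAMP or buffer, at room temperature.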

Chain of Rap guanine nucleotide exchange factor 3 (Homo sapiens) (O95398 whole entry, looked up): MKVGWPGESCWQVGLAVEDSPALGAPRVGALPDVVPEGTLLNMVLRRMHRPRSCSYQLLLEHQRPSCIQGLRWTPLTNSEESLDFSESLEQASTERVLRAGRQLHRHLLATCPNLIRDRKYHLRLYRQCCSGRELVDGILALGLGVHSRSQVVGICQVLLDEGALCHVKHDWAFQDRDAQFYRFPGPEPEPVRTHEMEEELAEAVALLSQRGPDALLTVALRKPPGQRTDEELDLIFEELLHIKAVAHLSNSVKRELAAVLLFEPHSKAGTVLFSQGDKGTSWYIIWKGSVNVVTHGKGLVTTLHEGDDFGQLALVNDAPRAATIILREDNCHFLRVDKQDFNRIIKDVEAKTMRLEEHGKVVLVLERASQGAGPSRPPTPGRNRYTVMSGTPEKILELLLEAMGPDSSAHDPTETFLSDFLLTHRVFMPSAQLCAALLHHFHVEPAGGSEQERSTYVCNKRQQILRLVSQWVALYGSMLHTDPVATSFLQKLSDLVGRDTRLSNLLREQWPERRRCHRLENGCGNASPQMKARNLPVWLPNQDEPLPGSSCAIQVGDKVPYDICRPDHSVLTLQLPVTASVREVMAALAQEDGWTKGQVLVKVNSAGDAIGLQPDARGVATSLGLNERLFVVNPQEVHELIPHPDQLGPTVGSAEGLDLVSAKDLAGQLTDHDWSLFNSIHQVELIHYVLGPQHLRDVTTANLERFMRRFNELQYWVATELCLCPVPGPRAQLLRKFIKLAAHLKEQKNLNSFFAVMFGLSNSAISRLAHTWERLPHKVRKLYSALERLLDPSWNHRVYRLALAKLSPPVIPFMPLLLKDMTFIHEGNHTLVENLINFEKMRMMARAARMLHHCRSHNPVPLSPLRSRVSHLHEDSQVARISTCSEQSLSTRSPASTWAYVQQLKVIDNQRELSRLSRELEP

Row | SMILES | activity change, negative = inhibition
15 | Cc1nc(N)sc1-c1csc(Nc2ncccn2)n1 | 14.1% (inactive)
16 | O=C1OC(Cc2ccccc2)(c2ccccc2)c2ccccc21 (stereo unspecified) | 6.49% (inactive)
17 | COc1ccc(C=C(C(C)=O)C(=O)c2ccccc2)cc1 | -5.04% (inactive)
18 | Clc1ccc(CSc2nnc(-c3ccccn3)n2Cc2ccco2)cc1Cl | -12.8% (inactive)
19 | COC(=O)c1ccc2nc(-c3cccc(Br)c3)c(Cc3ccccc3)n2c1 | 16.7% (inactive)
20 | COc1ccc(OC)c(NC(=O)CSc2ncnc3sc(C)cc23)c1 | 6.98% (inactive)
21 | C/C(=N\N(Cc1ccccc1)c1ccccc1)c1cccnc1 | -16.8% (inactive)
22 | Cc1ccc2nc(-c3ccccc3)c(Cc3cccc(Cl)c3)n2c1 | -0.969% (inactive)
23 | O=C1Nc2ccccc2/C1=N\N=C\c1ccc(O)c(O)c1 | 27% (inactive)
24 | Cc1ccc(SCC(=O)Nc2ccccc2N2CCOCC2)cc1 | -13.6% (inactive)
25 | COC(=O)C1=CN(c2c(C)cc(C)cc2C)C(N)=C(C#N)C1c1ccccc1 (stereo unspecified) | -16.5% (inactive)
26 | COC(=O)CN(c1nc(C)c(Br)c(OC)n1)S(=O)(=O)c1ccccc1 | 17% (inactive)
27 | Cc1ccc2sc(N(CCCN(C)C)C(=O)c3nc4ccccc4s3)nc2c1C | 14.6% (inactive)
28 | COc1ccccc1/C=C(/C(=O)OCC(=O)Nc1ccc(N(C)C)cc1)c1ccccc1 | -1.42% (inactive)
29 | Cc1cccc(Oc2ccccc2NC(=O)C2=COCCO2)c1 | -4.95% (inactive)
30 | CCC(=O)N(CCC(c1ccc(C)cc1)c1ccco1)Cc1ccco1 (stereo unspecified) | -11.4% [at 30.8 µM] (inactive)

Row | SMILES | activity change, negative = inhibition
31 | CCOc1ccc(C2C3=C(CCCC3=O)Nc3ccc4ncccc4c32)cc1 (stereo unspecified) | -12.5% [at 30.8 µM] (inactive)
32 | CN(Nc1cccc(Cl)c1)c1cccc(Cl)c1 | -0.223% (inactive)
33 | CC(C)C(NC(=O)C1CC(=O)N(Cc2ccccc2)C1)c1nc2ccccc2[nH]1 (stereo unspecified) | -14.2% (inactive)
34 | COc1ccccc1C1CC(=O)Oc2cc(C)c(Br)c(C)c21 (stereo unspecified) | -10.7% (inactive)
35 | O=C(O)c1cccc(Cn2c(Cl)c(/C=N/NC(=O)c3cc4ccccc4cc3O)sc2=O)c1 | 9.85% (inactive)
36 | N#CC1=C2N=C(N)c3c(sc4c3CCCCC4)N2C2=C(C(=O)CCC2)C1c1ccccc1 (stereo unspecified) | -25.9% (inactive)
37 | COc1ccc(C(=O)Oc2ccc(/C=N/Nc3ccc(Cl)c(C(=O)O)c3)cc2OC)cc1 | -11.7% (inactive)
38 | N#Cc1c(N)c(C#N)c(-c2ccc(O)cc2)c2c1CCCC2 | 11.2% (inactive)
39 | COc1ccc(NC(=O)c2cc(-c3cc(Cl)ccc3C)n[nH]2)cn1 | 8.06% (inactive)
40 | S=C(Nc1ccc2nsnc2c1)N1CCCCC1 | 3.55% (inactive)
41 | Cc1ccc(CNC(=O)c2cccc3c2C(=O)c2ccc(N4CCCCC4)cc2S3(=O)=O)cc1 | -7.83% [at 30.8 µM] (inactive)
42 | Cc1cc(N(CCO)Cc2ccccc2)n2nc(-c3ccc(C(C)(C)C)cc3)nc2n1 | 24.6% (inactive)
43 | O=C(Nc1ccc(F)cc1)c1cccc(N2C(=O)C3C4C=CC(C5CC45)C3C2=O)c1 (stereo unspecified) | 11.5% (inactive)
44 | CC(=O)Nc1ccc(S(=O)(=O)N2CCN(c3cc(C)ccc3C)CC2)cc1 | -8.81% (inactive)
45 | O=C1N(c2ccc(Cl)cc2)C(c2ccccc2)N2CCCN12 (stereo unspecified) | 15.5% (inactive)
46 | COc1ccc(Cl)cc1NC(=O)CN(C)Cc1ccc(OC)c(OC)c1 | -13.5% (inactive)
